# Measurements: PubChem BioAssay (NCATS)
# Records with an inconclusive call do not appear. The source made the active and inactive calls. The call rests on the fitted dose curve; in most records, active means well fitted inhibition curve with a large enough effect; inconclusive means small, poorly fitted or top-dose-only effect; inactive means flat fitted curve, though single readings scatter.
# Tested on: HEK293
# Experiment: Cytotoxic Profiling of Annotated Libraries Using Quantitative High-Throughput Screening (AID 1296008); further: nearly all actives have a fitted effect of over 60% in size
# Conditions: Five cell lines viability, CellTiter-Glo ATP luminescence, 48-72 h; max response: hits give low values
# Method in brief: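 Cells exposed to compounds for 48 or 72 hr at 37 degrees Celsius. Viability read as ATP-coupled luminescence with CellTiter-Glo after 10 min at room temperature.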
# On the % scale 0 is the no-effect control and ±100 the full control effect; potency means the concentration at half of the fitted maximal effect.
Compound,max response,Potency
COc1cccc(Cn2ncc3c4sc(S(C)=O)cc4n(C)c3c2=O)c1 (centres undefined),-7.28% (inactive),–
CC(C)CC(=O)O[C@@H]1O[C@H](CO)[C@@H](O[C@H]2O[C@H](C)[C@@H](N[C@H]3C=C(CO)[C@@H](O[C@H]4O[C@H](CO)[C@@H](O[C@H]5O[C@H](CO)[C@@H](O[C@H]6O[C@H](CO)[C@@H](O)[C@H](O)[C@H]6O)[C@H](O)[C@H]5O)[C@H](O)[C@H]4O)[C@H](O)[C@H]3O)[C@H](O)[C@H]2O)[C@H](O)[C@H]1O,-7.41% (inactive),–
COc1ccc(C2COc3cc(O)ccc3C2)c(O)c1OC (centres undefined),-9.14% (inactive),–
CCN1CCN(C(=O)N[C@@H](C(=O)N[C@@H]2C(=O)N3[C@@H]2SC(C)(C)[C@@H]3C(=O)O)c2ccccc2)C(=O)C1=O,-6.17% (inactive),–
COc1ccc(/C=C/C(N)=O)cc1OC,3.65% (inactive),–
N[C@@H](CC(=O)Nc1ccc(Oc2cc(F)c(F)cc2Br)cc1)C(=O)O,-28.9% (inactive),–
COc1cc(O)cc2c1C(=O)OC(C)C2 (centres undefined),4.69% (inactive),–
COc1cc(/C=C/C(=O)O[C@@H]2C[C@](O)(C(=O)O)C[C@@H](O)[C@H]2O)ccc1O,-0.759% (inactive),–
Cc1cn(C[C@H](N)C(=O)O)c(=O)n(Cc2ccsc2C(=O)O)c1=O,-7.52% (inactive),–
CC(O)C1CCC2C3CCC4CC(OC5OC(C(=O)O)C(O)C(O)C5O)CCC4(C)C3CCC12C (centres undefined),-10.1% (inactive),–
C/C=C1/[C@H](O[C@@H]2O[C@H](CO)[C@@H](O)[C@H](O)[C@H]2O)OC=C2C(=O)O[C@@H]3C[C@@H](C(C)CO)[C@H](COC(=O)C[C@H]21)[C@H]3C (some centres undefined),-21.8% (inactive),–
COc1ccc(NC(=O)c2ccc(-c3ccc(C(N)=O)cc3C)cc2)cc1N1CCN(C)CC1,-78.4% (inactive),–
Cc1cccc(-c2nn3c(c2-c2ccnc4ccc(C(N)=O)cc24)CCC3)n1,3.73% (inactive),–
CC1(C)CC[C@]2(C(=O)OC3OC(CO)C(O)C(O)C3O)CC[C@]3(C)C(=CCC4[C@@]5(C)C[C@@H](O)[C@H](OC6OC(C(=O)O)C(O)C(O)C6O)C(C)(C)C5CC[C@]43C)[C@@H]2C1 (some centres undefined),3.34% (inactive),–
O=C(NCC(=O)N1CCCC1)Nc1ccc2ccccc2c1,2.51% (inactive),–
O=C(c1c2ccccc2cc2ccccc12)N1CCC(N2CCC[C@@H](C(=O)N3CCOCC3)C2)CC1,-10.6% (inactive),–
CC(C)c1ccc2c(c1)C(O)CC1C(C)(CO)CCCC21C (centres undefined),-7.86% (inactive),–
C=CCc1cc(OC)c(OC(C)C(O)c2ccc(O)c(OC)c2)c(OC)c1 (centres undefined),0.874% (inactive),–
COc1cc(O)cc(O[C@@H]2O[C@H](CO)[C@@H](O[C@@H]3OC[C@](O)(CO)[C@H]3O)[C@H](O)[C@H]2O)c1OC,-4.25% (inactive),–
CC1(C)COC(=O)[C@@H]1O[C@@H]1O[C@H](CO)[C@@H](O)[C@H](O)[C@H]1O,0.945% (inactive),–
C[C@@H]1O[C@@H](O[C@H]2[C@@H]3C=CO[C@@H](O[C@@H]4O[C@H](CO)[C@@H](O)[C@H](O)[C@H]4O)[C@@H]3[C@@]3(CO)O[C@@H]23)[C@H](O)[C@H](O)[C@H]1OC(=O)/C=C/c1ccc(O)cc1,1.82% (inactive),–
Cc1c(NC(=O)N2CCOCC2)ccc2c1c1ccccc1n2C(C)C,-7.57% (inactive),–
COC(=O)C1=COC(OC2OC(CO)C(O)C(O)C2O)C2C(COC(=O)/C=C/c3ccc(O)c(O)c3)C(O)C(O)C12 (centres undefined),0.488% (inactive),–
O=C(OC[C@H]1O[C@H](O[C@]2(CO)O[C@H](CO)[C@@H](O)[C@@H]2O)[C@H](O)[C@@H](O)[C@@H]1O)c1ccc(O)cc1,1.1% (inactive),–
C=CC(C)(O)C1CC2C3(C)CCCC(C)(C)C3C(O)C(O)C2(C)O1 (centres undefined),3.38% (inactive),–
CC1CC(=O)[C@]2(O)C(C(=O)OCCc3ccc(O)c(O)c3)=CO[C@@H](O[C@@H]3O[C@H](CO)[C@@H](O)[C@H](O)[C@H]3O)[C@H]12 (some centres undefined),-8.88% (inactive),–
COc1cc(O)cc2c1C(=O)OC(C)CCCCCCC2 (centres undefined),-6.62% (inactive),–
C=C(C)[C@H]1CC[C@]2(C(=O)O)CC[C@]3(C)C(CCC4[C@@]5(C)CCC(=O)C(C)(C)C5CC[C@]43C)C12 (some centres undefined),–,7.09 µM (active)
OCC1OC(Oc2cc(O)cc(/C=C/c3ccc(OC4OC(CO)C(O)C(O)C4O)cc3O)c2)C(O)C(O)C1O (centres undefined),3.22% (inactive),–
